Results reported in PubChem BioAssay (Tox21).
Results filed as inconclusive are left out. The source made the active and inactive calls. Unless noted, calls come from the whole dose curve.

What was measured:
[1] = Nuclear factor erythroid 2-related factor 2/antioxidant responsive element (Nrf2/ARE) small molecule agonists: qHTS cell viability counter screen in human keratinocytes (AID 1919968; active = well fitted curve in the direction sought with a large enough effect in the repeat runs; an effect the other way counts as inactive or inconclusive; note: nearly all actives have a fitted effect of over 55% in size)
Summary of the method: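 Seed 1,500 KeratinoSens cells per well, then incubate 5 h at 37 C/5% CO2. Add compounds in DMSO and incubate 23 h. Add CellTiter-Fluor, wait 1 h and read fluorescence.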

[2] = Nuclear factor erythroid 2-related factor 2/antioxidant responsive element (Nrf2/ARE) small molecule agonists: luciferase reporter gene qHTS assay in human keratinocytes (AID 1919969); note: nearly all actives have a fitted effect of over 35% in size
[3] = target: Gonadotropin-releasing hormone receptor (Homo sapiens) (UniProt P30968); test: Human gonadotropin-releasing hormone receptor (GnRHR) small molecule agonists, calcium flux assay in GnRHR-HEK293 cells (AID 1920063); note: nearly all actives have a fitted effect of over 35% in size
Summary of the method: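 Cells: HEK293 stably expressing human GnRHR. Steps: overnight (18 h) culture, 1 h calcium dye loading at 37 C, compound addition, kinetic fluorescence read at 480/540 nm. Each compound tested at 15 concentrations in triplicate.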

[4] = target: KiSS-1 receptor (Homo sapiens) (UniProt Q969F8); test: Human kisspeptin (KISS1R) small molecule agonists, calcium flux assay in KISS1R-HEK293 cells (AID 1920064; active = well fitted curve in the direction sought with a large enough effect in the repeat runs; an effect the other way counts as inactive or inconclusive)
Summary of the method: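 Cells plated and incubated 18 h; dye added, 1 h at 37 C; compounds in DMSO pinned in; signal read at 480/540 nm every second for 3 min. Each compound tested at 15 concentrations in triplicate.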

[5] = G protein-coupled receptor (GPCR) small molecule agonists, calcium flux assay: HEK293 wild type cell line counter screen (AID 1920065)
Summary of the method: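 Counter-screen of the Tox21 10K library for non-specific calcium release: dye-loaded cells received compounds in DMSO and were monitored by kinetic fluorescence (480/540 nm, 3 min). Fifteen concentrations, run in triplicate.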

[6] = p53 small molecule agonists, cell-based qHTS assay with human liver microsomes (AID 1963577);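 note: p53 response element beta-lactamase reporter cells with liver microsomes plus NADPH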
Summary of the method: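 In this qHTS, p53 response-element beta-lactamase cells receive test compound together with a microsome/NADPH activating system (0.5 mg/mL final each) and are incubated 16 h at 37 C before LiveBLAzer fluorescence detection.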

[7] = p53 small molecule agonists, cell-based qHTS assay with rat liver microsomes (AID 1963578)
Summary of the method: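 Agonist mode in p53RE-bla reporter cells, with compounds co-incubated 16 h at 37 C alongside 0.5 mg/mL rat liver microsomes and 0.5 mg/mL NADPH (final), followed by a 2 h LiveBLAzer detection step.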

[8] = p53 small molecule agonists, cell-based qHTS assay with human liver microsomes: qHTS cell viability counter screen (AID 1963579); note: nearly all actives have a fitted effect of over 45% in size
Summary of the method: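 Metabolically activated exposure: compounds, human liver microsomes and NADPH (0.5 mg/mL final apiece) were added to p53RE-bla cells seeded 5 h earlier, left 16 h at 37 C, and then assessed for viability by CellTiter-Glo luminescence.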

[9] = p53 small molecule agonists, cell-based qHTS assay with rat liver microsomes: qHTS cell viability counter screen (AID 1963580); note: nearly all actives have a fitted effect of over 45% in size
Summary of the method: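 Viability is assessed in parallel with the p53 reporter read: HCT-116 p53RE-bla cells receive compounds plus rat microsomes and NADPH (0.5 mg/mL final apiece), incubate 16 h at 37 C, and then CellTiter-Glo luminescence is recorded.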

[10] = p53 small molecule agonists, cell-based qHTS assay: qHTS cell viability counter screen (AID 1963581); note: nearly all actives have a fitted effect of over 45% in size
Summary of the method: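 Cells: HCT-116 with p53 response element-driven beta-lactamase. Treatment: 16 h, 37 C, compounds in DMSO. Read: CellTiter-Glo luminescence after 30 min RT.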

[11] = p53 small molecule agonists, cell-based qHTS assay (AID 1963582; active = well fitted activation curve with a large enough effect in the signal ratio in the repeat runs, not every such curve was filed as active; the % refers to the signal ratio; note: potency is the fitted concentration of half-maximal effect)
Summary of the method: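 Quantitative HTS in p53RE-bla cells: after a 5 h settling period, compounds delivered in DMSO were left on cells for 16 h at 37 C, and reporter induction was measured as fluorescence following 2 h substrate loading.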

[12] = target: 5-hydroxytryptamine receptor 2A (Homo sapiens) (UniProt P28223); test: 5-hydroxytryptamine receptor 2A (HTR2A) small molecule antagonists, cell-based qHTS assay (AID 1963586); note: nearly all actives have a fitted effect of over 45% in size
Summary of the method: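 Antagonist-mode intracellular calcium assay: DOI (4 nM) added after 5 min compound pre-incubation at room temperature to dye-loaded HTR2A-CHO cells. Fluorescence followed for 3 min, sampled every second.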

[13] = target: 5-hydroxytryptamine receptor 2A (Homo sapiens) (UniProt P28223); test: 5-hydroxytryptamine receptor 2A (HTR2A) small molecule agonists, cell-based qHTS assay (AID 1963587); note: nearly all actives have a fitted effect of over 30% in size
Summary of the method: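 CHO cells stably expressing human HTR2A, plated 18 h, loaded with calcium dye 1 h at 37 C. Agonist mode: compounds added and intracellular calcium fluorescence recorded kinetically for 2 min at 1 sec intervals.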

[14] = target: Muscarinic acetylcholine receptor M1 (Homo sapiens) (UniProt P11229); test: Cholinergic receptor muscarinic 1 (CHRM1) small molecule agonists, cell-based qHTS assay (AID 1963589); note: nearly all actives have a fitted effect of over 35% in size
Summary of the method: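 Agonist-mode qHTS in CHO cells stably carrying human muscarinic M1. Intracellular calcium is tracked by fluorescence every second after compound transfer; each compound runs at 15 concentrations in three independent runs.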

[15] = cAMP Responsive Elements (CRE) small molecule antagonists, cell-based qHTS assay (AID 1963591; active = well fitted inhibition curve with a large enough effect in the signal ratio in the repeat runs, not every such curve was filed as active; the % refers to the signal ratio)
Summary of the method: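 Antagonist mode: test compounds are co-incubated with the adenylyl cyclase activator NKH477 (0.25 uM final) on CRE-bla HEK293T cells for 3 h at 37 °C, followed by LiveBLAzer substrate loading.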

[16] = target: Beta-2 adrenergic receptor (Homo sapiens) (UniProt P07550); test: Adrenergic beta2 receptor (ADRB2) small molecule antagonists, cell-based qHTS assay (AID 1963592); note: series mostly up to about 92 µM; nearly all actives have a fitted effect of over 50% in size
Summary of the method: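 Cells (CHO, stable ADRB2 overexpression) incubated 18-20hr at 37C; compounds added from DMSO; agonist mix (1nM isoproterenol, 100uM IBMX, 25uM Ro-20-1724) added; 0.5hr RT; d2-cAMP and anti-cAMP-cryptate added; 1hr RT; 665/615 nm read.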

[17] = target: D(2) dopamine receptor (Homo sapiens) (UniProt P14416); test: Dopamine D2 receptor (DRD2) small molecule agonists, cell-based qHTS assay (AID 1963594); note: nearly all actives have a fitted effect of over 35% in size
Summary of the method: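 HEK293 cells stably expressing human DRD2, pre-treated with PDE inhibitor Ro20-1724 (0.1 mM final) and compound 10 min at room temperature, then stimulated with NKH477 (200nM […]) for 30 min. cAMP read by HTRF (665/620 nm).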

[18] = target: D(2) dopamine receptor (Homo sapiens) (UniProt P14416); test: Dopamine D2 receptor (DRD2) small molecule antagonists, cell-based qHTS assay (AID 1963595; active = well fitted inhibition curve with a large enough effect in the signal ratio in the repeat runs, with a control signal flat; the % refers to the signal ratio; note: potency is the fitted concentration of half-maximal effect)
Summary of the method: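 DRD2-HEK293; 0.1 mM Ro20-1724; cpd 10 min RT; NKH477 200 nM + quinpirole 12 nM, 30 min RT; HTRF cAMP (cAMP-d2/anti-cAMP cryptate), 665/620 nm ratio after 1 h.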

[19] = target: Muscarinic acetylcholine receptor M1 (Homo sapiens) (UniProt P11229); test: Cholinergic receptor muscarinic 1 (CHRM1) small molecule antagonists, cell-based qHTS assay (AID 1963588); note: nearly all actives have a fitted effect of over 40% in size
Summary of the method: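 CHRM1-CHO calcium-flux assay, antagonist mode. Cells were seeded 18 h, dye-loaded 1 h at 37 C and given compound for 5 min at RT, then acetylcholine was added at 50nM. FDSS fluorescence was read 3 min; 15 concentrations, three runs.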

[20] = cAMP Responsive Elements (CRE) small molecule agonists, cell-based qHTS assay (AID 1963590); note: potency is the fitted concentration of half-maximal effect
Summary of the method: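 Agonist mode qHTS in CRE-bla HEK 293T cells: compounds dosed from DMSO for 3 h at 37 C/5% CO2, followed by LiveBLAzer B/G FRET substrate for 2 h at room temperature.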

Measured: Potency

Chain of D(2) dopamine receptor (Homo sapiens) (P14416 whole entry, looked up): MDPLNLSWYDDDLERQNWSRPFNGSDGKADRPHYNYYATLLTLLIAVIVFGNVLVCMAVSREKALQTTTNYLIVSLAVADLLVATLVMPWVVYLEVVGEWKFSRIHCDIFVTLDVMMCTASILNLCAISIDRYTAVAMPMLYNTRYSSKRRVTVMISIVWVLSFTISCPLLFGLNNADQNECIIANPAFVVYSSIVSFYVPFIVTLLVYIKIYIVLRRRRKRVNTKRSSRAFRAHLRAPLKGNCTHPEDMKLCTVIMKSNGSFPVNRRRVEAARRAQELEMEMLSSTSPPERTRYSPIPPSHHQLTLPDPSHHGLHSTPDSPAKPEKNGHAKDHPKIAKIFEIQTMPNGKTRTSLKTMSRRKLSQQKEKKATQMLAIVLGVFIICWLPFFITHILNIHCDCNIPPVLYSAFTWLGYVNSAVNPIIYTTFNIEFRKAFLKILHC
Chain of Muscarinic acetylcholine receptor M1 (Homo sapiens) (P11229 whole entry, looked up): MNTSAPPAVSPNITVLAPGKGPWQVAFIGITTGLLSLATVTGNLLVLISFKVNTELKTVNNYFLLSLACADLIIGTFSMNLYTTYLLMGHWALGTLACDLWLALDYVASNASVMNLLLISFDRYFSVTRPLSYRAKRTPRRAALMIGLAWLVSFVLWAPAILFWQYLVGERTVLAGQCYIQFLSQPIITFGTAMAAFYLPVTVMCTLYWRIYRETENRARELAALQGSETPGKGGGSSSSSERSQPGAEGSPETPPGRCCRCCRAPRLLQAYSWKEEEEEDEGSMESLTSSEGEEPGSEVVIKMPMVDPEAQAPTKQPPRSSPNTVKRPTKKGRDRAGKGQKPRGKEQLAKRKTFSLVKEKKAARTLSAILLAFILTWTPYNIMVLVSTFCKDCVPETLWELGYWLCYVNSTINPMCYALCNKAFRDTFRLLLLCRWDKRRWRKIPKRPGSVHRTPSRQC
Chain of Beta-2 adrenergic receptor (Homo sapiens) (P07550 whole entry, looked up): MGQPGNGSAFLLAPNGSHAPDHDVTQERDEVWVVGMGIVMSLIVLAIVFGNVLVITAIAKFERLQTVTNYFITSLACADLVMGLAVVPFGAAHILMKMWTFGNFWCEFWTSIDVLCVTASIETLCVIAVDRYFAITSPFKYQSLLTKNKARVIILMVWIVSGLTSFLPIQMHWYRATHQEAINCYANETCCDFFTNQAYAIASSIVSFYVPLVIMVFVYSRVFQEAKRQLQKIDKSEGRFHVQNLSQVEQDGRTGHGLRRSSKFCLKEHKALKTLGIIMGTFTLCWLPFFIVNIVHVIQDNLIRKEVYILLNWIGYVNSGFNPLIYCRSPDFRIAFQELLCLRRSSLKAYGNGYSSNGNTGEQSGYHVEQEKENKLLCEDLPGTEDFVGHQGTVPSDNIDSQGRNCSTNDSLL
Chain of 5-hydroxytryptamine receptor 2A (Homo sapiens) (P28223 whole entry, looked up): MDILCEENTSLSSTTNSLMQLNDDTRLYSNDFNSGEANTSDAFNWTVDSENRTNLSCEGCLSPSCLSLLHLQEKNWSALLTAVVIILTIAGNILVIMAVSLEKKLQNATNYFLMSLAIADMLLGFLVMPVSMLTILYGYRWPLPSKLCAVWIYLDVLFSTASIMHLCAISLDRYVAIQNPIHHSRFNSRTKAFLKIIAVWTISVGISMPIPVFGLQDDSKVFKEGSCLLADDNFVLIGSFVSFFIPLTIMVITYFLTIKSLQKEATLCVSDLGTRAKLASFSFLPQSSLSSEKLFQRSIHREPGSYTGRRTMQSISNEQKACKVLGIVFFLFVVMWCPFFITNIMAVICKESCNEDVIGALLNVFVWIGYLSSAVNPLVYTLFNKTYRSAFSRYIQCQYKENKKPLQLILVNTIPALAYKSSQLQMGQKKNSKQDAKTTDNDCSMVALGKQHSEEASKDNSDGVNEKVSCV
Chain of KiSS-1 receptor (Homo sapiens) (Q969F8 whole entry, looked up): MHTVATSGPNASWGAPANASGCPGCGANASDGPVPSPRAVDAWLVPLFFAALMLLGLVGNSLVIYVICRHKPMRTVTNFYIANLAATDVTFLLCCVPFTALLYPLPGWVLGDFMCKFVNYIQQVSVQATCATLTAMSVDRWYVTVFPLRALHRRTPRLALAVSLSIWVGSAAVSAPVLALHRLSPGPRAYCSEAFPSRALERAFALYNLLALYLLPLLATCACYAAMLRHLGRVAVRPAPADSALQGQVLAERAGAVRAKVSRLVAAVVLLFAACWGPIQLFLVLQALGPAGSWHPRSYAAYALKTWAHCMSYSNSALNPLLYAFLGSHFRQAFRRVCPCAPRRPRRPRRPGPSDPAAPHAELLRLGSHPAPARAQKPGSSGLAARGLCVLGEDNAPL
Chain of Gonadotropin-releasing hormone receptor (Homo sapiens) (P30968 whole entry, looked up): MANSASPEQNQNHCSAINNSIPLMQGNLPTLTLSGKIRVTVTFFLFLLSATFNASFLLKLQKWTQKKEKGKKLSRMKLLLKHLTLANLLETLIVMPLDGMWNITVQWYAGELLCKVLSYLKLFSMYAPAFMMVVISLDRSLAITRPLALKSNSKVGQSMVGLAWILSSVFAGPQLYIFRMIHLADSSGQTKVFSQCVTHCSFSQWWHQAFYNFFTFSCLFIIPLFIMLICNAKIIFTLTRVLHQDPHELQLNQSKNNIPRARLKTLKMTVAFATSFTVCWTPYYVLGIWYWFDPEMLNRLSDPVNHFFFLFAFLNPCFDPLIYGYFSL

CCOc1ccc2ccccc2c1C(=O)N[C@@H]1C(=O)N2[C@@H]1SC(C)(C)[C@@H]2C(=O)O
not listed: [19] | [20]
inactive: all other assays above

O=C(NCCO[N+](=O)[O-])c1cccnc1
not listed: [13] | [16]
inactive: all other assays above

Cc1c(C)c2c(c(C)c1OC(=O)CCC(=O)O)CC[C@@](C)(CCC[C@H](C)CCC[C@H](C)CCCC(C)C)O2
not listed: [13]
inactive: all other assays above

O=Cc1c(Cl)cccc1Cl
not listed: [13]
inactive: all other assays above

C[C@H](N)C(=O)N[C@@H](C)C(=O)NC1[C@H]2CN(c3nc4c(cc3F)c(=O)c(C(=O)O)cn4-c3ccc(F)cc3F)C[C@@H]12 (stereo not given in full)
not listed: [15] | [19] | [20]
inactive: all other assays above

CCOC(=O)CCCCCCCCC(=O)OCC
not listed: [13]
inactive: all other assays above

Cc1ccsc1C(=CCCN1CCC[C@@H](C(=O)O)C1)c1sccc1C
active: [11] 500 nM
not listed: [15] | [19] | [20]
inactive: all other assays above

NS(=O)(=O)c1cc2c(cc1C(F)(F)F)NCNS2(=O)=O
not listed: [13]
inactive: all other assays above

O=S(=O)(O)c1ccc(O)c2ncccc12
not listed: [15] | [19]
inactive: all other assays above

CC1CCCCC1
not listed: [13] | [18]
inactive: all other assays above

CCC(CC)C(=O)O
not listed: [13] | [17]
inactive: all other assays above

CNC(=O)c1cnn(-c2nc(N)c3ncn([C@@H]4O[C@H](CO)[C@@H](O)[C@H]4O)c3n2)c1
active: [20] 11900 nM | [18] 1880 nM
not listed: [15] | [17] | [19]
inactive: all other assays above

CCN(CC)C(C)=O
not listed: [13]
inactive: all other assays above

Cl[Si](Cl)(c1ccccc1)c1ccccc1
not listed: [13]
inactive: all other assays above
